Jurkat NFkB inh: inhibitors of induced NF-kB luciferase reporter, primary screen, TCR NF-kB activation inhibitor project, cell-based, luminescence, uHTS; Jurkat, PMA/ionomycin-induced NF-kB luciferase reporter; inhibition, % at 4 µM; 330,000 compounds, 0.53% hits; in the data active = inhibition above about 50%
Shn3 3UTR inh: reduction of Shn3 3'UTR firefly luciferase signal, primary screen, Schnurri-3 inhibitor project, cell-based, Clone20 osteoblasts, set 2; AID 588674, 2011; 360,000 compounds, 0.52% hits; Clone20 osteoblast Shn3 3'UTR firefly luciferase, 24 h; inhibition, % at 12.5 µM;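 active = mean inhibition of at least 75% with every replicate also reaching 75%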;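 also: 0% = median of neutral control wells and 100% = pilot-screen positive control compound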
MITF TRPM1 inh: inhibitors of MITF-dependent TRPM1 promoter reporter, primary screen, cell-based, SK-MEL-5, single point, luciferase | 330,000 compounds, 0.83% hits | SK-MEL-5 TRPM1 promoter luciferase, 24 h | inhibition, % at 12.5 µM;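 active = mean inhibition across replicates of 60% or more, whatever share of single replicates reaches that level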
LMP1 NFkB inh: EBV LMP1-driven NF-kappaB luciferase reporter inhibitors, primary screen, cell-based, luminescence, single point. LMP1-induced NF-kappaB luciferase reporter cells. inhibition, % at 12.5 µM. 350,000 compounds, 0.69% hits; in the data active = inhibition above about 41%;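 also: 0% = neutral control wells and 100% = reference inhibitor control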
Gli-Sufu block: Gli-Sufu pathway antagonists, primary screen, luciferase luminescence, Sufu-KO-LIGHT cells, uHTS. Sufu-KO-LIGHT fibroblasts, Gli luciferase reporter luminescence. inhibition, % at 5 µM. 340,000 compounds, 0.74% hits;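 active = inhibition above about 55%, limit read from the data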;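 also: 0% = DMSO-treated cells and 100% = wells with medium but no cells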
697 NFkB inh: inhibitors of PMA/ionomycin-induced NF-kB reporter, 697 cells, primary screen, B-cell NF-kB inhibitor project, cell-based, luminescence, uHTS | 697 B-cell NF-kB luciferase reporter, 16 h | inhibition, % at 4 µM | 330,000 compounds, 0.33% hits; in the data active = inhibition above about 35%
An asterisk follows results filed as active. Most compounds without a hit are left out; they make up all but 2.3% or so of the library.

Screening N#Cc1c(N)nc2c3c(sc(=N)c2c1N)NC(=O)CC3c1c(F)cccc1Cl (configuration not stated) returned Jurkat NFkB inh -2, Shn3 3UTR inh 4, MITF TRPM1 inh 10, LMP1 NFkB inh -1, Gli-Sufu block 0 and 697 NFkB inh -34.
Screening COc1ccc(CNCCC(c2ccc(OC(C)C)cc2)c2ccccc2OC)cc1 (configuration not stated) returned Jurkat NFkB inh 12, Shn3 3UTR inh 96*, MITF TRPM1 inh 44, LMP1 NFkB inh 16, Gli-Sufu block 19 and 697 NFkB inh -6.
Screening CCN(CC)C(=N)/C(C#N)=N/Nc1ccccc1 returned Jurkat NFkB inh -34, Shn3 3UTR inh -43, Gli-Sufu block -21 and 697 NFkB inh -6.
`Cc1ccc(C(=O)Cn2nnc(-c3ccccc3)n2)cc1` gave Jurkat NFkB inh -2, Shn3 3UTR inh 7, MITF TRPM1 inh -5, LMP1 NFkB inh 4, Gli-Sufu block -4 and 697 NFkB inh -2.
`CC(C)(C)N(NC(=O)Nc1ccc(Cl)c(Cl)c1)C(=O)c1ccccc1` gave Jurkat NFkB inh -4, Shn3 3UTR inh 24, MITF TRPM1 inh 2, LMP1 NFkB inh 9, Gli-Sufu block 8 and 697 NFkB inh 18.
Cn1c2ccccc2c2cc(/C=N/NC(=O)c3ccc(O)cc3O)ccc21 was read as Jurkat NFkB inh 2, Shn3 3UTR inh 7, MITF TRPM1 inh -7, LMP1 NFkB inh 14, Gli-Sufu block 9 and 697 NFkB inh -21.
CCOC(=O)c1nc(C(=O)NCc2ccc(C)cc2)nc2ccccc12 was read as Jurkat NFkB inh 1, Shn3 3UTR inh -10, LMP1 NFkB inh -7, Gli-Sufu block 6 and 697 NFkB inh 5.
COc1ccc(/C=C2\SC(=S)N(CCC(=O)NCCc3ccc(O)cc3)C2=O)cc1 was read as Jurkat NFkB inh 12, Shn3 3UTR inh -8, MITF TRPM1 inh 6, LMP1 NFkB inh 0, Gli-Sufu block 4 and 697 NFkB inh 18.
`Cc1c(N=C2C=CC(=O)c3ccccc32)c(=O)n(-c2ccccc2)n1C` gave Shn3 3UTR inh -12, MITF TRPM1 inh 71*, LMP1 NFkB inh -12 and Gli-Sufu block 40.
`COc1ccccc1C(=O)Nc1ccc2ccccc2c1` gave Jurkat NFkB inh -80, Shn3 3UTR inh -32, MITF TRPM1 inh -28, LMP1 NFkB inh -56, Gli-Sufu block -14 and 697 NFkB inh -91.
Screening Cc1ccc(CNC(=O)Cn2cnc3c(OCc4ccccc4)ncnc32)o1 returned Jurkat NFkB inh 2, Shn3 3UTR inh 1, MITF TRPM1 inh 1, LMP1 NFkB inh -16, Gli-Sufu block 1 and 697 NFkB inh 9.
`COc1ccc(C(C(=O)NC2CCCC2)N(C(=O)c2ccco2)c2ccc3c(c2)OCO3)cc1OC` (configuration not stated) gave Jurkat NFkB inh -22, Shn3 3UTR inh 4, MITF TRPM1 inh 10, LMP1 NFkB inh 1, Gli-Sufu block 1 and 697 NFkB inh -34.
COc1cc(CCC(=O)OCc2ccccc2C#N)cc(OC)c1OC was read as Jurkat NFkB inh 2, Shn3 3UTR inh -10, MITF TRPM1 inh 2, LMP1 NFkB inh -7, Gli-Sufu block 24 and 697 NFkB inh 5.
For COc1cccc2c1C(=O)c1c(O)c3c(c(O)c1C2=O)C[C@@](O)(C(=O)CO)C[C@@H]3OC1CC(N)C(O)C(C)O1 (some centres not stated) the results were Shn3 3UTR inh 87*, MITF TRPM1 inh 60, LMP1 NFkB inh 62* and Gli-Sufu block 91*.
CCc1ccc(NC(=O)COC(=O)C2(c3ccc(Cl)cc3)CCCC2)cc1 was read as Jurkat NFkB inh -13, Shn3 3UTR inh 43, MITF TRPM1 inh 10, LMP1 NFkB inh 61*, Gli-Sufu block -9 and 697 NFkB inh 6.
`Fc1cc(F)c(F)c(SCCc2ccncc2)c1F` gave Jurkat NFkB inh 1, Shn3 3UTR inh 87*, MITF TRPM1 inh 15, LMP1 NFkB inh 1, Gli-Sufu block 1 and 697 NFkB inh -32.
Cn1c(=O)c2ccccc2n(Cc2ccccc2F)c1=O was read as Jurkat NFkB inh 8, Shn3 3UTR inh 30, MITF TRPM1 inh 10, LMP1 NFkB inh 3, Gli-Sufu block 8 and 697 NFkB inh -16.
O=C(COc1ccc(Cl)cc1Cl)Nc1ccccn1 was read as Jurkat NFkB inh 49, Shn3 3UTR inh 71, MITF TRPM1 inh 80*, LMP1 NFkB inh 64*, Gli-Sufu block -31 and 697 NFkB inh -11.
Screening CN(C)CCNC(=O)c1cccc2nc3cccc(F)c3nc12 returned Shn3 3UTR inh 91*, MITF TRPM1 inh 77*, LMP1 NFkB inh -1 and Gli-Sufu block 22.
For C=CCN1CCN(C(CC(C)C)c2nnnn2CCOC)CC1 (configuration not stated) the results were Jurkat NFkB inh -10, Shn3 3UTR inh 2, MITF TRPM1 inh 2, LMP1 NFkB inh 49*, Gli-Sufu block -2 and 697 NFkB inh 5.
Screening COC1CC(C)C(OC)c2cc(O)cc(c2O)NC(=O)C(C)=CC=CC(C)C(OC(N)=O)C(C)=CC(C)C1OC (configuration not stated) returned Shn3 3UTR inh -1, MITF TRPM1 inh 72*, LMP1 NFkB inh 48* and Gli-Sufu block 8.
Screening COC(=O)/C=C/C(=O)Nc1cccc(C(F)(F)F)c1 returned Jurkat NFkB inh 9, Shn3 3UTR inh 22, MITF TRPM1 inh -8, LMP1 NFkB inh 43*, Gli-Sufu block 15 and 697 NFkB inh -58.
C/C(Cl)=C\C[N+](C)(C)CC(=O)OCCc1ccccc1 was read as Jurkat NFkB inh 0, Shn3 3UTR inh 0, Gli-Sufu block 0 and 697 NFkB inh -2.
CCC[C@@H](CN[C@@H](CNC)C(C)C)NCCCCc1ccccc1 was read as Jurkat NFkB inh 17, Shn3 3UTR inh 55, MITF TRPM1 inh 90*, LMP1 NFkB inh -2, Gli-Sufu block 13 and 697 NFkB inh 11.
Screening COc1ccc(NC(=O)Nc2ccc(F)c(F)c2)c(OC)c1 returned Jurkat NFkB inh -14, Shn3 3UTR inh 3, MITF TRPM1 inh 74*, LMP1 NFkB inh 67*, Gli-Sufu block -13 and 697 NFkB inh -11.
NS(=O)(=O)c1ccc(NC(=S)N2CCN(c3ccc(Cl)c(Cl)c3)CC2)cc1 was read as Jurkat NFkB inh 28, Shn3 3UTR inh 78, MITF TRPM1 inh 7, LMP1 NFkB inh 14, Gli-Sufu block 59* and 697 NFkB inh -29.
For O=C1C(Cl)=C(NCCN2CCOCC2)C(=O)c2ccccc21 the results were Jurkat NFkB inh -10, Shn3 3UTR inh 11, MITF TRPM1 inh 69*, LMP1 NFkB inh 8, Gli-Sufu block 29 and 697 NFkB inh 2.
